Screening results deposited in PubChem by National Center for Advancing Translational Sciences (NCATS).
Rows were chosen to be rich in hits. Some 11% of all compounds tested hit in one or more screens of this group.
3T3 cytotox: cytotoxic compounds in NIH 3T3 cells | NIH 3T3 viability, CellTiter-Glo ATP luminescence, 48-72 h | Potency, µM (titrated, usually from 96.7 µM), hits mostly inhibitors | hit rate 4.3% among 94,000 | AID 1345082; also: nearly all actives have a fitted effect of over 55% in size
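ATP-dependent luminescence (CellTiter-Glo) served as the viability signal for NIH 3T3 cells treated with compound for 48 or 72 hr at 37 °C.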
FLuc inh: inhibitors of firefly (Photinus pyralis) luciferase | hit rate 2.5% among 76,000 | Potency, µM (top dose mostly 115 µM), usual class: inhibitors | purified P. pyralis luciferase, luminescence, biochemical; also: nearly all actives have a fitted effect of over 65% in size
Target sequence (P08659 whole entry, looked up): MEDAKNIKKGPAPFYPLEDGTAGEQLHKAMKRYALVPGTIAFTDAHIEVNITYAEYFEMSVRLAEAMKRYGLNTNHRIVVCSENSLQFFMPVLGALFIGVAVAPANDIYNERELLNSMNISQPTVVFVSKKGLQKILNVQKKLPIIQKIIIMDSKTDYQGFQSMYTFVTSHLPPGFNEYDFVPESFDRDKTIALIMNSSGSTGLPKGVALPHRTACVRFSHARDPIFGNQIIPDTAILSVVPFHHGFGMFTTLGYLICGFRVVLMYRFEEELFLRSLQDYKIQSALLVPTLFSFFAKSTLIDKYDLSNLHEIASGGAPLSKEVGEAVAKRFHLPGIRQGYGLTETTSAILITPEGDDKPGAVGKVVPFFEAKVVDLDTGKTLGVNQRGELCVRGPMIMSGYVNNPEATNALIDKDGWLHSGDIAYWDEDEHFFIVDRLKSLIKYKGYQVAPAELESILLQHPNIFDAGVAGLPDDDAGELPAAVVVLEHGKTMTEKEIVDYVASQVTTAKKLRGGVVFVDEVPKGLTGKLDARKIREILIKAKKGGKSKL
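FLuc 10nM, D-luciferin 10uM, ATP 10uM, Mg acetate 10mM, Tris acetate pH 7.5, Tween/BSA; cpd qHTS; enzyme added last; CCD luminescence.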
hNpr1 antagonist: human Npr1 receptor antagonism. P16066. HEK293 hNpr1 GloSensor cGMP, ANP-stimulated luminescence. Potency, µM (top dose mostly 46.3 µM), usual class: inhibitors. hit rate 1.6% among 76,000. AID 1347048; calls by dose curve; also: nearly all actives have a fitted effect of over 60% in size
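HEK293 cells stably expressing human Npr1 and cGMP GloSensor pGS-40F, loaded 2 h with 2% GloSensor reagent, given compound 30 min at room temperature. Luminescence read before and 20 min after 0.1 nM hNppA.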
HEK293 tox: kills HEK 293 cells; Potency, µM (highest dose often 115 µM), usual class: inhibitors; hit rate 6.6% among 94,000; AID 1345083; HEK 293 viability, ATP luminescence (CellTiter-Glo), 48-72 h; also: nearly all actives have a fitted effect of over 60% in size
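ATP-coupled CellTiter-Glo luminescence served as viability read-out, recorded 10 min after reagent addition at room temperature. HEK 293 cells, 250 cells/well, had been incubated with pintool-transferred compound for 48 or 72 hr at 37 degree Celsius.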
A number is an active result; n = inactive; u = inconclusive; x = not tested or not shown; ! = not confirmed by another sample. Unless noted, calls follow the shape of the dose curve; as a rule, active = well fitted curve in the direction sought with a large enough effect; inconclusive = small, poorly fitted or top-dose-only effect, or another doubt; inactive = no such curve, though single readings can be large; an effect the other way counts as inactive or inconclusive.

SMILES	3T3 cytotox	FLuc inh	hNpr1 antagonist	HEK293 tox
COc1ccc(C(=O)NC2CCN(c3cc(-c4ccc(F)cc4)[nH]n3)C2)c(OC)c1 (centres undefined)	u	n	n	u
CN(C)c1cccc(C(=O)NC2CCN(c3cc(-c4ccccc4)[nH]n3)CC2)c1	u	39.8µM	n	u
CC1CCC(NC(=O)c2cc3n(n2)CC(c2ccc(Cl)cc2)OC3)CC1 (centres undefined)	u	n	n	u
Cc1noc(C)c1[S+](=O)([O-])N1CCC2(CC1)CC(c1cccc(C(F)(F)F)c1)=NO2	4.5µM	x	x	u
COC(=O)NC1CCCN(Cc2ccc(-c3cc(C)cc(C)c3)cc2)C1 (centres undefined)	45µM	x	x	40µM
COc1cccc([S+](=O)([O-])NC2CCN(c3ccc4nnc(-c5ccccc5)n4n3)CC2)c1	14µM	x	x	25µM
COc1ccccc1C(=O)NC[C@@H]1C=C(C)[C@H](Cc2nc3ccccc3[nH]2)C[C@H]1C(C)C	31.6µM	n	u	u
COC[C@@H]1[C@H](C(=O)NCCc2nc3ccccc3n2C)CCCN1C	n	x	x	n
O=S(=O)(c1ccc(F)cc1)N1CCC(Oc2ccc(-c3noc(C4CC4)n3)cc2)C1 (centres undefined)	u	n	u	28µM
COCCNC(=O)C(C)(C)Oc1nn(Cc2cccc(Cl)c2)c2ccccc12	u	n	n	79.4µM
CCNC(=O)[C@@H]1C[C@H](NC(=O)c2cccc(-c3ccc(F)cc3)c2)CN1C	n	35µM	n	u
COC(=O)N1CCC(N2C(=O)c3c(c(C)nn3-c3ccccc3)C2C(C)C)CC1 (centres undefined)	n	x	x	u
COc1ccccc1-c1ccc2ncc(Nc3cccc(O)c3)n2n1	u	u	n	u
C=CCCOC(=O)N1C[C@@H](C(=O)OCC)[C@@H]2Oc3cc(OC)ccc3[C@@H]21	u	x	x	n
CCCc1cc(N2CCC(N[C@@H]3CCNC3)CC2)nc(C)n1	n	n	n	n
Cc1nn(C)c(C)c1CCC(=O)N1C[C@@H](Oc2cccnc2)C[C@H]1C(=O)NC1CC1	n	n	n	u
Cn1cccc1C(=O)N1CCN(c2cc(-c3ccc(Cl)cc3)[nH]n2)CC1	u	n	n	u
COCC(=O)N1CCN(c2nccc(Nc3ccccc3OC)n2)CC1	n	x	x	n
CCc1noc(-c2cn(C3CCN(C(=O)c4ccccc4)C3)nn2)n1 (centres undefined)	n	n	n	n
CCc1nc2c(c(-c3ccc(OC)cc3)n1)CCN(C(=O)c1ccc3c(c1)OCO3)CC2	n	x	x	n
O=C(c1ccc(Cl)cc1)N1CCC(N2CCCS2(=O)=O)CC1	n	x	x	n
COc1ccc(-n2c(=O)c(C(=O)N3CCOCC3)nc3cccnc32)cc1	n	x	x	n
Cc1cc(NC(=O)C2CCN(c3cc(C(F)(F)F)ncn3)CC2)ccc1Br	32µM	n	u	25µM
O=C(N[C@H]1CCN2C(=O)c3cc(-c4ccc(Cl)cc4)ccc3NC(=O)[C@H]12)c1cccs1	u	11µM	n	u
O=C(NCC1CC1)c1cc2n(n1)CC(c1ccc(Cl)cc1)OC2 (centres undefined)	40µM	n	n	u
SMILES	3T3 cytotox	FLuc inh	hNpr1 antagonist	HEK293 tox
O=C(CCn1ccc(=O)[nH]c1=O)N[C@H](c1ccccn1)C1CC(O)C1 (some centres undefined)	n	n	n	n
COCCN1CCCCCC(O)c2cc(C(=O)NCc3ccc(N4CCC(C)CC4)cc3)ccc21 (centres undefined)	28µM	u	n	u
CC(=O)Nc1ccc(CNC[C@H]2COCc3nc4c(C)cccc4n32)cc1	n	n	u	u
COc1ccccc1-c1cccc(CN2CCC(N[S+](=O)([O-])c3ccc(C)cc3)CC2)c1	u	x	x	35µM
CCOC(=O)CCNC(=O)N1CCCC(c2nc(-c3cnccn3)no2)CCNC(=O)CC1 (centres undefined)	n	n	n	n
C[C@H](NC(=O)C[C@@H]1c2nc(NC(=O)c3ccc(F)cc3)sc2C[C@@H]2[C@](C)(CO)[C@H](O)CC[C@]21C)c1ccccc1	u	n	n	32µM
CC(C)Cc1cnc(C2CCCN(C(=O)OC(C)(C)C)C2)[nH]1 (centres undefined)	89µM	x	x	u
CN(Cc1cccnc1)c1ccc2ncc(Nc3ccc(F)cc3)n2n1	u	n	u	79.4µM
COc1ccc(-c2cc(N3CCCN(C(=O)Cc4ccc(Cl)cc4)CC3)n[nH]2)cc1	u	n	n	45µM
O=C(c1cccnc1)N1CCCN(c2ccc3nnc(-c4ccccc4)n3n2)CC1	n	x	x	n
CCc1cccc2c(C(CC(=O)NCC(C)C)c3ccc(OC)c(OC)c3)c[nH]c12 (centres undefined)	n	n	n	n
COC(=O)c1cccc(NC(=O)c2ccc3c(c2)N(C)C2CCCCN2C3=O)c1 (centres undefined)	u	u	n	u
CCCNC(=O)[C@@H]1Cc2cn(Cc3ccncc3)c3cccc(c23)[C@H](CC(C)C)N1	25µM	n	u	32µM
OCC1(Cc2cccc(Cl)c2)CCCN(Cc2nc(-c3ccc(F)cc3)cs2)C1 (centres undefined)	u	n	n	79µM
O=C(c1ccccc1)N1CCN(C(=O)c2cccc(-c3ccccn3)c2)CC1	n	x	x	n
CCCN1CCN(C(=O)Cn2c(C)ccc(NC(=O)Nc3ccccc3)c2=O)CC1	n	35µM	n	n
O=C(c1ccc2[nH]ccc2c1)N1CC[C@@H]2COCCN(Cc3cccnc3)[C@@H]2C1	n	n	n	n
CCOC(=O)CN1C(=O)CCN(C(=O)c2ccc(F)cc2)CC(OC)c2ccccc21 (centres undefined)	n	x	x	u
C[C@@H](NC(=O)C[C@@H]1c2nc(NC(=O)CC(C)(C)C)sc2C[C@@H]2[C@](C)(CO)[C@H](O)CC[C@]21C)c1ccccc1	u	n	n	40µM
O=C(C1CCCC1)N1CC2(CCN(CC3CCCCC3)C2)Cc2ccccc21 (centres undefined)	32µM	x	x	u
CC(C)C[C@@H]1N[C@H](C(=O)NC2CCC2)Cc2c[nH]c3cccc1c23	50µM	n	n	45µM
CCNC(=O)c1cccnc1OC1CCN(C(=O)c2cc(F)ccc2F)C1 (centres undefined)	n	n	n	n
CCc1cccc(NC(=O)N2c3ccccc3CC2c2nc(CCOC)no2)c1 (centres undefined)	u	n	n	n
C=CCO[C@@H]1CCN2C(=O)c3cc(-c4cccc(C(F)(F)F)c4)ccc3NC(=O)[C@H]12	u	n	n	71µM
Cc1cc(Cl)c2oc(C(=O)N(Cc3c(C)nn(C)c3C)C3CC3)c(C)c2c1	u	28.2µM	7.94µM	u
SMILES	3T3 cytotox	FLuc inh	hNpr1 antagonist	HEK293 tox
O=C(C1CCN([S+](=O)([O-])c2cccc(C(F)(F)F)c2)CC1)N1CCC(N2CCOCC2=O)CC1	n	x	x	u
CC(=O)N1CCC(C2CCN(C(=O)CN3CCOCC3)C2)CC1 (centres undefined)	n	x	x	n
Cc1ccc(OCc2nc(C3CCCN3C(=O)Nc3ccc(C)c(F)c3)no2)cc1 (centres undefined)	u	n	n	89µM
COc1ccc(C(=O)N2CCC(Oc3ccc(-c4noc(C5CC5)n4)cc3)C2)cn1 (centres undefined)	u	x	x	35µM
CC(C)C[C@@H]1N[C@H](C(=O)NCC2CC2)Cc2c[nH]c3cccc1c23	u	n	n	35µM
CC1(C(=O)Nc2ccccc2F)COCc2cnc(Nc3ccccc3)nc21 (centres undefined)	u	n	n	u
